# Measurements published in PubChem BioAssay (NCATS).
# Results filed as inconclusive are left out. Activity calls are given as the source filed them. Unless noted, the call rests on the fitted dose curve; in most records, active means well fitted curve in the direction sought with a large enough effect; inconclusive means small, poorly fitted or top-dose-only effect, or another doubt; inactive means no such curve, though single readings can be large; an effect the other way counts as inactive or inconclusive.
# Tests used:
# [1] = molecular target: Cytochrome P450 3A4 (Homo sapiens) (UniProt P08684); assay: qHTS Assay for Inhibitors and Substrates of Cytochrome P450 3A4 (AID 884); further: nearly all actives have a fitted effect of over 50% in size; further: potency means the concentration at half of the fitted maximal effect; on activity change, negative = inhibition: on the % scale 0 is the no-effect control and ±100 the full control effect
# Cytochrome P450 3A4 (Homo sapiens), sequence (P08684 whole entry, looked up): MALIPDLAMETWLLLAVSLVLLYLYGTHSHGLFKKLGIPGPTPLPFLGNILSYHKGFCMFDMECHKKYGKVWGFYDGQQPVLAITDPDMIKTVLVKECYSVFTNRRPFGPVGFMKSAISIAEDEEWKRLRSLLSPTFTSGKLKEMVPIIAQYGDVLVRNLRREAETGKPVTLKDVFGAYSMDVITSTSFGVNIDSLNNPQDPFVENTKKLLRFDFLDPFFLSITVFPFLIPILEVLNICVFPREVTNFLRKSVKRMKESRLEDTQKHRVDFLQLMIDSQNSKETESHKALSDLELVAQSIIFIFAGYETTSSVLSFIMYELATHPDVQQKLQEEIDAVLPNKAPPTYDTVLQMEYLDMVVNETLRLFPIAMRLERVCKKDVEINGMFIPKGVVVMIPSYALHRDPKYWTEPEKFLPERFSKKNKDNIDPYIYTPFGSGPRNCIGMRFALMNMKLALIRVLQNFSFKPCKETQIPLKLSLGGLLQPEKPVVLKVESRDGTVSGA
# Outline: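 20 nM human CYP3A4 with 25 uM Luciferin-PPXE (at KM) in 200 mM KPO4, preincubated 10 min with compound; NADPH regeneration started a 60 min RT reaction. Luciferin detected by luminescence, normalized to 57 uM ketoconazole as full inhibition.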
# [2] = molecular target: Cytochrome P450 3A4 (Homo sapiens) (UniProt P08684); assay: qHTS Assay for Activators of Cytochrome P450 3A4 (AID 885); further: nearly all actives have a fitted effect of over 65% in size
# Outline: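 Human CYP3A4 (20 nM) with Luciferin-PPXE at 25 uM (its KM) in 200 mM KPO4; 10 min compound preincubation, then NADPH regeneration and 60 min reaction at RT. Luciferin read by luminescence; normalized to 57 uM ketoconazole full inhibition.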
# [3] = Confirmation and Secondary Assay for Modulators of Hemoglobin Beta Chain Splicing at IVS2 654 locus (AID 910);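 further: HeLa cells stably carrying EGFP split by mutant beta-globin IVS2-654 intron; per-well total GFP intensity by laser scanning cytometry after 2-day treatment; % of control where 0% means no effect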
# Outline: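 Readout: per-well total peak green fluorescence (488 nm ex, 500–520 nm em) from objects 5–250 µm, reflecting correct splicing of an EGFP-654 reporter. Compounds were applied for 2 days at 37 °C to overnight-plated HeLa EGFP-654 cells; controls were DMSO and 500 nM IVS2-654 PNA.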
# [4] = Confirmation and Secondary Assay for Modulators of Hemoglobin Beta Chain Splicing at IVS2 705 locus (AID 930);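 further: HeLa cells stably expressing the EGFP-705 splicing reporter; GFP fluorescence per well restored by corrected splicing of the IVS2-705 intron in EGFP; % of control where 0% means no effect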
# Outline: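 First, HeLa EGFP-705 cells are seeded at 500/well in Optimem with 2% FCS and left overnight. Next, compound or DMSO is added for 2 days. Finally wells are laser-scanned and total peak GFP intensity scored.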
# [5] = qHTS Assay for Lipid Storage Modulators (AID 1519; calls by dose curve; on activity change, negative = inhibition: on the % scale 0 is the no-effect control and ±100 the full control effect); conditions: Drosophila S3 cells, BODIPY lipid droplet/cell ratio, laser cytometry, cells loaded with oleic acid
# Outline: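 Cells seeded at 5,000 per well were treated with compounds over a concentration series and loaded with oleic acid (400 uM, as added). Lipid droplet fluorescence (488 nm excitation, 500-530 nm channel) was read by laser-scanning cytometry and normalized to 20 uM Triacsin C.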
# [6] = molecular target: DNA dC->dU-editing enzyme APOBEC-3G (Homo sapiens) (UniProt Q9HC16); assay: qHTS for inhibitors of Vif-A3G interactions: Validation (AID 588379); further: 0% is about no effect
# DNA dC->dU-editing enzyme APOBEC-3G (Homo sapiens), sequence (Q9HC16 whole entry, looked up): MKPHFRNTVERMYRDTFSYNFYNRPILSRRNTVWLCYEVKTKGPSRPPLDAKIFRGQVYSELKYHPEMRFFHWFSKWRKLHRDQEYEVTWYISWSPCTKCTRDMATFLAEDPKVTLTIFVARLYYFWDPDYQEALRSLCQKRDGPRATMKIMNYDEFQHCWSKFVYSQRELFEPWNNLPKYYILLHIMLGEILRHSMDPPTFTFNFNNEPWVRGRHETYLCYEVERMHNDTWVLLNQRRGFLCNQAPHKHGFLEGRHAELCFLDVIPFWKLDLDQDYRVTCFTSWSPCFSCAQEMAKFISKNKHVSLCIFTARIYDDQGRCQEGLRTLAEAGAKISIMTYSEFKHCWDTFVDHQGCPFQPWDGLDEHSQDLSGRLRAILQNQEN
# Outline: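 HeLa cells stably expressing Vif and A3G-eYFP, 700 cells/well, incubated overnight at 37 deg C, then exposed to compound overnight at 37 deg C. Inhibition of Vif-mediated degradation read as increased yellow fluorescence (Ex 488/Em 500-530) by laser-scanning cytometry.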
# [7] = molecular target: Ubiquitin carboxyl-terminal hydrolase 1 (Homo sapiens) (UniProt O94782); assay: Inhibitors of USP1/UAF1: Pilot qHTS (AID 504865);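 further: rhodamine fluorescence freed from ubiquitin-rhodamine substrate followed over time; top concentration of the series differs between compounds; on the % scale 0 is the no-effect control and ±100 the full control effect; nearly all actives have a fitted effect of over 35% in size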
# Ubiquitin carboxyl-terminal hydrolase 1 (Homo sapiens), sequence (O94782 whole entry, looked up): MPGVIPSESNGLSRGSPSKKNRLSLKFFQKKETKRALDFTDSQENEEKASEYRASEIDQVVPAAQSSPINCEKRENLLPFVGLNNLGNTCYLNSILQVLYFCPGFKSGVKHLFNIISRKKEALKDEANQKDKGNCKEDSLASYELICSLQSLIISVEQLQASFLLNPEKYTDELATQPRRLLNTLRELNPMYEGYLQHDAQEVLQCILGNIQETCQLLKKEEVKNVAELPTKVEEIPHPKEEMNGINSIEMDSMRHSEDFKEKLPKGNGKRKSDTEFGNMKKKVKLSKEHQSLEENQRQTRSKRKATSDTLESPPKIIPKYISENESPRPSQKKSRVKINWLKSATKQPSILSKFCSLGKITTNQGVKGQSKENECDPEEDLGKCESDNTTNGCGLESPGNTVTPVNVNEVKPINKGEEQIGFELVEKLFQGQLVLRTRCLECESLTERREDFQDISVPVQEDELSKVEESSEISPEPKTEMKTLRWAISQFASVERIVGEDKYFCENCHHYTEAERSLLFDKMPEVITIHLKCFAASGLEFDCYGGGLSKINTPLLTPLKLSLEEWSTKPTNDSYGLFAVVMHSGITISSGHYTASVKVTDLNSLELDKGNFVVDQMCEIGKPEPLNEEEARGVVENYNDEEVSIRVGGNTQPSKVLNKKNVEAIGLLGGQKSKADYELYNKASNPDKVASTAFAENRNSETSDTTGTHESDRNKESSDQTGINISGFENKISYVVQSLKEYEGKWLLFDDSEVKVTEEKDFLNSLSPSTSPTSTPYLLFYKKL
# Outline: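 USP1/UAF1 complex at 1 nM preincubated 15 min at room temperature with compound, then Ub-Rho substrate added at 150 nM final. Fluorescence (480/540 nm) read kinetically in 50 mM HEPES pH 7.8, 0.5 mM EDTA, 1 mM TCEP, 0.1 mg/ml BSA, 0.01% Tween-20.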
# [8] = molecular target: Cytochrome P450 2C9 (Homo sapiens) (UniProt P11712); assay: qHTS Assay for Inhibitors and Substrates of Cytochrome P450 2C9 (AID 883); further: potency means the concentration at half of the fitted maximal effect; nearly all actives have a fitted effect of over 60% in size
# Cytochrome P450 2C9 (Homo sapiens), sequence (P11712 whole entry, looked up): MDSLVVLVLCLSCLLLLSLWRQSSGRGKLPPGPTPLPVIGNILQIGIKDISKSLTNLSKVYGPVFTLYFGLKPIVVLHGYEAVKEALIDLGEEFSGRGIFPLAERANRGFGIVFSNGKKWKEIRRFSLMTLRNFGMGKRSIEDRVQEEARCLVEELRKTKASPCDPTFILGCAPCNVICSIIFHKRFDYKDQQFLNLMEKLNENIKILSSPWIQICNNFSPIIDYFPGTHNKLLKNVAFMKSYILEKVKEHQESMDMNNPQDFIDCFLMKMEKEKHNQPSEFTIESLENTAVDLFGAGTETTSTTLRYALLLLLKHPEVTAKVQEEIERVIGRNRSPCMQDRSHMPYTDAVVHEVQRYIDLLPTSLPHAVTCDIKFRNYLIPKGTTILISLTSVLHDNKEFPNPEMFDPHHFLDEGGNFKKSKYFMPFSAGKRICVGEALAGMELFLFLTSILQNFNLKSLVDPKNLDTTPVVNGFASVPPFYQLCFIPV
# Outline: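 Turnover of Luciferin-H (100uM, KM) by 10nM human CYP2C9 was measured over 60 min at 37C with NADPH regeneration; inhibitors and some substrates reduce luminescence. Data normalized to sulphaphenazole 57uM.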
# [9] = molecular target: Alpha-galactosidase (Coffea arabica) (UniProt Q42656); assay: Counterscreen for Glucocerebrosidase Inhibitors: qHTS Assay for Coffee Bean alpha-Galactosidase at pH 5.9 (AID 998);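 further: plate controls were uninhibited enzyme for no effect and no-enzyme basal signal for full effect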
# Alpha-galactosidase (Coffea arabica), sequence (Q42656 whole entry, looked up): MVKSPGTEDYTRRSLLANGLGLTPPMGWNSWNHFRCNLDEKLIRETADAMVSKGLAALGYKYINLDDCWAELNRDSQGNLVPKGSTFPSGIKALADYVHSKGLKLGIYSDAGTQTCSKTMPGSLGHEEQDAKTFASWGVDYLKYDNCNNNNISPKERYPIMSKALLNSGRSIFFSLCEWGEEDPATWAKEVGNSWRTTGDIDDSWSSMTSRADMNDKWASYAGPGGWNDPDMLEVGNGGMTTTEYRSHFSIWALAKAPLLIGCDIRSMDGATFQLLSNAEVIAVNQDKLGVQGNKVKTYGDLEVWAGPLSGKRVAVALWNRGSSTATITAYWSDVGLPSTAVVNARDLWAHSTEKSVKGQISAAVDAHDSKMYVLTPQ
# Outline: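 Compounds were titrated from 0.7 nM to 77 uM against green coffee bean alpha-galactosidase (2 nM) using 80 uM fluorogenic 4-methylumbelliferyl substrate. After 20 min at room temperature, reactions were stopped at pH 10 and read by fluorescence.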
# [10] = molecular target: Mitogen-activated protein kinase 10 (Mus musculus) (UniProt Q61831); assay: JNK3 AlphaScreen Assay (AID 530; active means well fitted curve in either direction with a large enough effect, not every such curve was filed as active;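 further: kinase came from lysate of stimulated human HepG2 cells; signal reports phosphorylation of biotinylated GST-cJun 1-79 at Ser73 with 10 µM ATP; on the % scale 0 is the no-effect control and ±100 the full control effect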)
# Outline: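 Room-temperature AlphaScreen kinase assay; pre-activated HepG2 lysate as JNK3 source, biotin-GST-cJun(1-79) substrate, 10 uM ATP, compound 15 min preincubation.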
# [11] = measured here: cell count channel max response
# [12] = measured here: lipid channel max response
smiles,measurement,setting,value
CC1=CCCC2C1(C)CCC(C)C2(C)CC/C(C)=C/C[n+]1cn(C)c2c(N)ncnc21 (configuration not stated),Potency,[1],31.6 µM (active)
same,Potency,[2],inactive
same,Potency,[3],inactive
same,Potency,[4],inactive
same,"activity change, negative = inhibition",[5]; at 57.5 µM (top of the series),6.88% (inactive)
same,max response,[5]; [11],2.19%
same,max response,[5]; [12],13.1%
O=c1cccc2n1CC1CC2CN(CCO)C1 (configuration not stated),Potency,[1],inactive
same,"activity change, negative = inhibition",[5]; at 57.5 µM (top of the series),3.63% (inactive)
same,max response,[5]; [11],9.42%
same,max response,[5]; [12],15.7%
same,outcome,[6],inactive
CC1=C2C3OC(=O)[C@H](C)[C@H]3CC[C@@]2(C)C=CC1=O (some centres not stated),"activity change, negative = inhibition",[5]; at 57.5 µM (top of the series),2.8% (inactive)
same,max response,[5]; [11],25.6%
same,max response,[5]; [12],29.5%
same,outcome,[6],inactive
CC1C(=O)OC2C1CC[C@@]1(C)C=CC(=O)[C@@]3(C)O[C@@]213 (some centres not stated),Potency,[3],inactive
same,Potency,[4],inactive
same,"activity change, negative = inhibition",[5]; at 57.5 µM (top of the series),3.63% (inactive)
same,max response,[5]; [11],-6.2%
same,max response,[5]; [12],2.49%
same,Potency,[7],inactive
COc1cc2c(cc1OC)C(C)NCC2 (configuration not stated),Potency,[1],inactive
same,Potency,[3],inactive
same,Potency,[4],inactive
same,"activity change, negative = inhibition",[5]; at 57.5 µM (top of the series),4.92% (inactive)
same,max response,[5]; [11],20%
same,max response,[5]; [12],26%
same,outcome,[6],inactive
COc1cc2c(cc1O)CCNC2C (configuration not stated),Potency,[1],inactive
same,Potency,[3],inactive
same,"activity change, negative = inhibition",[5]; at 57.5 µM (top of the series),6.98% (inactive)
same,max response,[5]; [11],8.33%
same,max response,[5]; [12],17.5%
CC1(C)C(=O)C=C[C@@]2(C)C1=C(O)C(=O)[C@@]1(C)C2CC[C@@]2(C)C(c3ccoc3)C[C@H]3O[C@@]321 (some centres not stated),Potency,[1],0.501 µM (active)
same,Potency,[2],inactive
same,Potency,[3],inactive
same,Potency,[4],inactive
same,"activity change, negative = inhibition",[5]; at 57.5 µM (top of the series),0.256% (inactive)
same,max response,[5]; [11],0.732%
same,max response,[5]; [12],3.61%
CCN1C[C@@]2(COC)C3[C@@H](OC)C4[C@@H]1[C@@]3(C1C[C@@]3(O)[C@H](OC(=O)c5ccccc5)C1[C@]4(OC(C)=O)[C@@H](O)[C@@H]3OC)[C@@H](OC)C[C@H]2O (some centres not stated),Potency,[2],inactive
same,"activity change, negative = inhibition",[5]; at 57.5 µM (top of the series),0.0984% (inactive)
same,max response,[5]; [11],-8.1%
same,max response,[5]; [12],-8.3%
same,outcome,[6],inactive
COc1cc([C@H]2c3cc4c(cc3[C@@H](O)[C@@H]3COC(=O)[C@H]23)OCO4)cc(OC)c1OC,Potency,[8],1.26 µM (active)
same,outcome,[9],inactive
same,"activity change, negative = inhibition",[5]; at 25.7 µM (top of the series),-6.44% (inactive)
same,max response,[5]; [11],-10.2%
same,max response,[5]; [12],-15%
OC[C@@H]1CCCN2CCCC[C@@H]12,Potency,[1],inactive
same,"activity change, negative = inhibition",[5]; at 57.5 µM (top of the series),-9.64% (inactive)
same,max response,[5]; [11],-24.5%
same,max response,[5]; [12],-31.5%
same,outcome,[6],inactive
C[C@@H]1O[C@H](O[C@H]2C[C@@H](O)[C@@]3(CO)[C@H]4[C@@H](O)C[C@]5(C)[C@@H](C6=CC(=O)OC6)CC[C@]5(O)[C@H]4CC[C@]3(O)C2)[C@@H](O)[C@H](O)[C@@H]1O,outcome,[10],inactive
same,"activity change, negative = inhibition",[5]; at 25.7 µM (top of the series),-0.396% (inactive)
same,max response,[5]; [11],-4.59%
same,max response,[5]; [12],-4.25%
C=C1C([C@@]2(C)C(OC(C)=O)CC(=O)O[C@@](C)(COC(C)=O)C2CC(=O)OC)C(OC=O)C(OC(=O)C(OC(C)=O)C(C)CC)[C@]2(C)C(c3ccoc3)CC(=O)C12O (some centres not stated),Potency,[1],12.6 µM (active)
same,Potency,[2],inactive
same,Potency,[3],inactive
same,Potency,[4],inactive
same,"activity change, negative = inhibition",[5]; at 57.5 µM (top of the series),-5.86% (inactive)
same,max response,[5]; [11],19%
same,max response,[5]; [12],13.8%
